We go through 15 molecules from PubChem BioAssay (EPA / NIEHS).

Inconclusive results are not listed. Calls of active or inactive are those of the source. The calls were made as follows: active = hit-call score of the fitted dose curve at least 0.9, where 1 is the maximum; inconclusive = response in the unintended direction; inactive = score below 0.9.

Usually AC50 stands for the concentration at which the activity in the assay is half-maximal.

This experiment can be described thus: STM_H9_OrnCyssISnorm_ratio: Stemina devTOX quickPredict H9 human embryonic stem cell (hESC)-based Assay for Ornithine (ORN):Cystine (CYSS) Ratio (AID 2283714). The method, then: STM_H9_secretome utilizes undifferentiated H9 cells to measure relative changes in two metabolites, ornithine (ORN) and cystine (CYSS) in the secretome, targeting a critical drop in the ORN/CYSS ratio as a biomarker for developmental toxicity.STM_H9_OrnCyssISnorm_ratio is one of 10 components calculated in the STM_H9_secretome assay. It is the ratio value of OrnISnorm_perc to CyssISnorm_perc.Data from the assay component STM_H9_OrnCyssISnorm_ratio was analyzed at the assay endpoint STM_H9_OrnCyssISnorm_ratio in the positive analysis fitting direction relative to DMSO as the negative control and baseline of activity. Using a type of binding reporter, gain or loss-of-signal activity can be used to understand relative metabolite change.
H9 hESCs maintained in a pluripotent state were exposed to test compound for 72h with chemical replenishment with media replacement every 24h. Cell-conditioned media from the final 24-h treatment period was collected for analysis of the targeted biomarker, and cell viability of the corresponding cell layer was assessed. The chemical library was tested in blinded fashion. Each test plate included 1uM Methotrexate (MTX; Selleck Chemicals, Houston, Texas) as a positive reference, 5 nM MTX as a negative reference, 0.1% DMSO as the neutral (vehicle) control, and sample-level media blanks.H9 cell-conditioned media from the final 24-h treatment period was collected for analysis of the targeted biomarker and cell viability was measured from the corresponding cell layer. Cell viability was measured using the CellTiter-Fluor assay (Promega, Madison, Wisconsin) based on proteolytic cleavage of a substrate to fluorescent signal proportional to the number of living cells. The cell viability Relative Fluorescence Unit (RFU) was background corrected and normalized to mean RFU of the neutral control (0.1% DMSO). The collected H9-cell-conditioned media samples were processed for targeted biomarker analysis as described (Palmer et al., 2013). Briefly, spent media samples were deproteinized (40% acetonitrile) and processed for UPLC-HRMS. Data acquisition was performed using 4 separate UPLC-HRMS systems, consisting of an Agilent 1290 Infinity LC system (Agilent Technologies) interfaced with an Agilent high-resolution mass spectrometer (models G6520A, G6520B, G6530A, and G6224A). A Waters Acquity UPLC BEH Amide column (2.1mm x 50mm, 1.7lm particle size; Waters, Milford, Massachusetts) maintained at 40C was applied for separation of metabolites using a 6.5min solvent gradient with 0.1% formic acid in water and 0.1% formic acid in acetonitrile (1.0ml/min flow rate). Data were acquired using MassHunter Acquisition software (version B 04.00, Agilent Technologies). The extracted ion chromatogram (EIC) areas for ORN, CYSS, and their respective spike-in C13-standards were determined using the Agilent MassHunter Quantitative Analysis software, version B.05.00 or newer (Agilent Technologies), and data were normalized as described in Palmer et al. (2017).
With `COc1cc2c(c(OC)c1OC)-c1ccc(OC)c(=O)cc1[C@@H](NC(C)=O)CC2`, the AC50 was 0.0127 µM (active). Turning to `Cc1nc(-c2ccccn2)ncc1C(=O)Nn1cc(C)c2cc(F)ccc21`, the result was inactive. In the case of `CC(C)C(=O)Nc1ccc([N+](=O)[O-])c(C(F)(F)F)c1`, the AC50 was 50 µM (active). The same measure, in the same setting: to `CCCC(CCC)C(=O)O` belongs 293 µM (active); to `Nc1ccn([C@@H]2O[C@H](CO)[C@@H](O)[C@@H]2O)c(=O)n1`, 0.203 µM (active). As to `OC(Cn1cncn1)(Cn1cncn1)c1ccc(F)cc1F`, the outcome was inactive. On to `NC(=O)NN=Cc1ccc([N+](=O)[O-])o1`, for which the AC50 was 2.42 µM (active). The same measure, in the same setting: to `CCN(CC)C(=S)SSC(=S)N(CC)CC` belongs 0.325 µM (active). Same read-out and setting: to `Cc1ncc([C@@H](CCCCCCc2ccc3c(n2)NCCC3)CC(=O)O)cn1` belongs 0.0104 µM (active). Regarding `OCCNCCO`, the AC50 is 14 µM (active). Turning to `CCCCN1C(=O)[C@@H]([C@H](O)C2CCCCC2)NC(=O)C12CCN(Cc1ccc(Oc3ccc(C(=O)O)cc3)cc1)CC2`, the AC50 was 2.14 µM (active). Still for that read-out and setting: then `O=S1(=O)CCCO1`, with 78.2 µM (active); and `COS(C)(=O)=O`, with 65.5 µM (active). `NC(=O)N1c2ccccc2C=Cc2ccccc21`: the AC50 is 4.18 µM (active). With `O=C1CN(N=Cc2ccc([N+](=O)[O-])o2)C(=O)N1`, the AC50 is 6.21 µM (active).
